NFkB SMM – binders of human NF-kappa-B p105. P19838. Small molecule microarray, anti-His fluorescence binding. calls only. hit rate 1.3% among 17,000. AID 624139;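 active = spot fluorescence over background significantly raised, with a chance value under 7% in all four replicate spots of the compound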;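 note: probe protein is his-tagged human p50 processed subunit at 1 µg/ml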
p53 mut binder – binds human mutant p53 on microarray; AID 624136; hit rate 0.4% among 17,000; calls only; small molecule microarray binding, anti-GST fluorescence;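 active = compounds whose four printed spots each glow above background more than chance allows, each with a p-value under 7%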
mut p53 react – restores mutant p53 pathway signaling in SW480 cells | hit rate 1.5% among 28,000 | AID 624151 | activation, % at 9.98 µM | SW480 PUMA-promoter luciferase, p53 mutant reactivation; in the data active = activation above about 52%
STAT3 binder – binds human STAT3 on microarray; P40763; Small molecule microarray, His-STAT3 binding, anti-His fluorescence; calls only; hit rate 0.2% among 17,000;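 active = compounds whose four printed spots each show fluorescence over background unusually high for their array block, chance value under 7%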
c-Myc SMM – binders of human c-Myc | hit rate 1.5% among 17,000 | small molecule microarray, His-c-Myc binding, anti-His fluorescence | calls only | P01106;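 active = spot fluorescence over background with P-value below 7% in all four replicate spots, showing protein binding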
Target sequence (P01106 whole entry, looked up): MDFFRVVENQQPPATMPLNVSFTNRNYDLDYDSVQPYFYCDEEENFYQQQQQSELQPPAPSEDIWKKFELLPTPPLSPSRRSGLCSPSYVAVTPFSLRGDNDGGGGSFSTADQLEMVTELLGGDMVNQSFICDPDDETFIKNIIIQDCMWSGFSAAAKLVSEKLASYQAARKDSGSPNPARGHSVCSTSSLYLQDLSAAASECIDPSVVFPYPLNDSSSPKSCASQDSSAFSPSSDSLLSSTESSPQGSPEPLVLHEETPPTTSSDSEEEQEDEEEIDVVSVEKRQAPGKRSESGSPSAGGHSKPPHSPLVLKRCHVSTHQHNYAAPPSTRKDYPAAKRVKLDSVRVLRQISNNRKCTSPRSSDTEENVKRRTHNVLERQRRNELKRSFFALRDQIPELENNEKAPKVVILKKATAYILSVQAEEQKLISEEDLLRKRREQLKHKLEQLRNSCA
Each line names hits and unclear results; the compound was inactive in the other large screens. This is a sample that favours compounds with a hit; in the whole collection about 2.6% have one here.

Cc1ccc2oc(-c3cccc(NC(=O)COc4ccc5ccccc5c4)c3)nc2c1	mut p53 react 82 (no result: NFkB SMM, p53 mut binder, STAT3 binder, c-Myc SMM)
Cc1ccccc1-c1cnc2c(c1)C(=O)N([C@@H](C)CO)C[C@H](C)[C@@H](CN(C)C(=O)c1ccncc1)O2	none (no result: NFkB SMM, p53 mut binder, STAT3 binder, c-Myc SMM)
CCn1c(NCc2ccccc2O)nc2ccccc21	mut p53 react 62
COc1cc(NC(=O)C(C)Oc2ccc(Cl)cc2Cl)ccc1NC(=O)c1ccco1 (centres undefined)	mut p53 react 67 (no result: NFkB SMM, p53 mut binder, STAT3 binder, c-Myc SMM)
COc1cc(C2NC(=O)NC(c3ccccc3)=C2C(=O)c2ccccc2)cc(Cl)c1OCC(N)=O (centres undefined)	none (no result: NFkB SMM, p53 mut binder, STAT3 binder, c-Myc SMM)
CCc1ccc2oc(-c3cccc(NC(=O)COc4ccccc4)c3)nc2c1	mut p53 react 82 (no result: NFkB SMM, p53 mut binder, STAT3 binder, c-Myc SMM)
Clc1cccc(C=NC=Nc2cccc(Cl)c2)c1	mut p53 react 73
Cc1ccn2cc(-c3cccc(NS(=O)(=O)c4cc([N+](=O)[O-])ccc4C)c3)nc2c1	mut p53 react 111 (no result: NFkB SMM, p53 mut binder, STAT3 binder, c-Myc SMM)
Cc1ccc(NC(=O)COc2ccc(C(C)(C)C)cc2)c([N+](=O)[O-])c1	none (no result: NFkB SMM, p53 mut binder, STAT3 binder, c-Myc SMM)
Cc1ccc(O)c(N=Nc2ccccc2)n1	mut p53 react 103
CC(C)(C)C(=O)CSc1nnc(-c2ccco2)o1	mut p53 react 70
COc1ccc(OCC(=O)Nc2ccc(C)cc2[N+](=O)[O-])cc1	mut p53 react 136 (no result: NFkB SMM, p53 mut binder, STAT3 binder, c-Myc SMM)
C[C@@H]1CN([C@@H](C)CO)C(=O)c2cc(NC(=O)C3CC3)ccc2O[C@H]1CN(C)C(=O)Nc1ccc(F)cc1	none
COc1ccc([N+](=O)[O-])cc1NC(=O)c1cc(-c2ccccn2)nc2ccc(C)cc12	none
COc1cc(NC(=O)COc2cccc(C)c2)c(OC)cc1Cl	none (no result: NFkB SMM, p53 mut binder, STAT3 binder, c-Myc SMM)
Cc1cc(Cl)ccc1OC(C)C(=O)Nc1ccc(C(=O)Nc2ccccc2C(=O)O)cc1 (centres undefined)	c-Myc SMM active
CC(C)C#Cc1ccc2c(c1)O[C@H](CN(C)C(=O)C1CC1)[C@H](C)CN([C@H](C)CO)S2(=O)=O	none (no result: NFkB SMM, p53 mut binder, STAT3 binder, c-Myc SMM)
COC(=O)c1ccccc1NC(=O)c1ccc(NC(=O)C(C)Oc2ccccc2)cc1 (centres undefined)	none (no result: NFkB SMM, p53 mut binder, STAT3 binder, c-Myc SMM)
COc1ccc(-c2noc(CSc3nnc(-c4cccs4)n3-c3ccccc3)n2)cc1OC	none (no result: NFkB SMM, p53 mut binder, STAT3 binder, c-Myc SMM)
C[C@H](CO)N1C[C@H](C)[C@H](CN(C)C(=O)CCC(F)(F)F)OCCCC[C@H](C)Oc2ccc(NC(=O)c3ccncc3)cc2C1=O	NFkB SMM active, c-Myc SMM active
O=C(O)CSc1cn(Cc2ccccc2)c2ccccc12	none (no result: NFkB SMM, p53 mut binder, STAT3 binder, c-Myc SMM)
O=C(COc1ccc(Cl)cc1Cl)Nc1cccc(-c2nnc(-c3ccccc3)o2)c1	none (no result: NFkB SMM, p53 mut binder, STAT3 binder, c-Myc SMM)
C[C@@H]1CCCCO[C@H](CN(C)C(=O)CCC(F)(F)F)[C@H](C)CN([C@@H](C)CO)C(=O)c2cc(NC(=O)c3ccncc3)ccc2O1	NFkB SMM active
Cc1ccc([N+](=O)[O-])cc1S(=O)(=O)NCc1cccnc1	none (no result: NFkB SMM, p53 mut binder, STAT3 binder, c-Myc SMM)
O=C(NCc1ccccc1)[C@@H]1c2ccccc2C(=O)N(CC23CC4CC(CC(C4)C2)C3)[C@H]1c1ccc(CO)cc1	none (no result: mut p53 react)
CC(Oc1ccc(Cl)cc1Cl)C(=O)Nc1cccc(-c2nnc(-c3ccccc3)o2)c1 (centres undefined)	mut p53 react 81 (no result: NFkB SMM, p53 mut binder, STAT3 binder, c-Myc SMM)
CCC(=O)Oc1c(S(=O)(=O)c2ccccc2)c(C)nn1C(C)(C)C	none (no result: NFkB SMM, p53 mut binder, STAT3 binder, c-Myc SMM)
CC[C@H](CO)Nc1nc(NCc2ccccc2)c2ncn(C(C)C)c2n1	mut p53 react 119 (no result: NFkB SMM, p53 mut binder, STAT3 binder, c-Myc SMM)
COc1ccc([C@@H]2Oc3c(OC)cc(CCCO)cc3[C@H]2CO)cc1OC	none
Cc1ccc(NC(=O)c2ccc(OC(=O)CCN3C(=O)c4ccccc4C3=O)cc2)cc1	mut p53 react 102 (no result: NFkB SMM, p53 mut binder, STAT3 binder, c-Myc SMM)
C[C@@H]1CN([C@H](C)CO)C(=O)Cc2cc(NC(=O)Cc3cn(C)c4ccccc34)ccc2O[C@@H]1CN(C)C(=O)NC1CCCCC1	none
O=C(O)CSc1c[nH]c2ccccc12	c-Myc SMM active
Cc1cc(OCC(=O)Nc2ccccc2[N+](=O)[O-])ccc1Cl	mut p53 react 86 (no result: NFkB SMM, p53 mut binder, STAT3 binder, c-Myc SMM)
C[C@@H]1CCCCO[C@@H](CN(C)S(=O)(=O)c2cn(C)cn2)[C@@H](C)CN([C@H](C)CO)C(=O)c2cc(NS(=O)(=O)c3cn(C)cn3)ccc2O1	none
COc1ccc(OCC(=O)Nc2cc(OC)c(Cl)cc2OC)cc1	mut p53 react 82
C[C@@H]1O[C@@H](O[C@H]2[C@@H]3C=CO[C@@H](O[C@@H]4O[C@H](CO)[C@@H](O)[C@H](O)[C@H]4O)[C@@H]3[C@@]3(CO)O[C@@H]23)[C@H](OC(=O)/C=C/c2ccccc2)[C@H](OC(=O)/C=C/c2ccccc2)[C@H]1O	none
C[C@H]1CCCCO[C@H](CN(C)C(=O)Nc2ccccc2)[C@@H](C)CN([C@@H](C)CO)C(=O)c2cc(N(C)C)ccc2O1	none
COc1ccc(NC(=O)c2ccco2)cc1NC(=O)C(C)Oc1ccc(Cl)cc1Cl (centres undefined)	none (no result: NFkB SMM, p53 mut binder, STAT3 binder, c-Myc SMM)
O=C(CC1(O)C(=O)N(Cc2ccccc2)c2ccc(Br)cc21)c1ccco1 (centres undefined)	none (no result: NFkB SMM, p53 mut binder, STAT3 binder, c-Myc SMM)
Cc1cc(C(F)(F)F)nc(SCC(=O)Nc2cc(C(F)(F)F)ccc2Cl)n1	none (no result: NFkB SMM, p53 mut binder, STAT3 binder, c-Myc SMM)
Cc1cccc(OCC(=O)Nc2cccc(-c3nc4cc(C)ccc4o3)c2)c1	mut p53 react 86 (no result: NFkB SMM, p53 mut binder, STAT3 binder, c-Myc SMM)
CN(Cc1nc(-c2cccc([N+](=O)[O-])c2)no1)S(=O)(=O)c1ccc(Cl)cc1	none (no result: NFkB SMM, p53 mut binder, STAT3 binder, c-Myc SMM)
Cc1cc(Cl)cc(Cl)c1OCC(=O)Nc1ccccc1[N+](=O)[O-]	none (no result: NFkB SMM, p53 mut binder, STAT3 binder, c-Myc SMM)
CCOc1ccccc1C(=O)Oc1c(S(=O)(=O)c2ccc(C)cc2)c(C)nn1-c1ccccc1	c-Myc SMM active
COc1cccc(C=NC=Nc2cccc(OC)c2)c1	none
CC(C)n1cnc2c(Nc3cccc(Cl)c3)nc(NCCO)nc21	none
Cc1cc(OCC(=O)Nc2cccnc2)c(C)cc1Br	none (no result: NFkB SMM, p53 mut binder, STAT3 binder, c-Myc SMM)
COc1ccc(CNc2nc3ccccc3n2C)c(O)c1	mut p53 react 142
CCN(CC)C(=O)c1cc(-c2ccc(Cl)c(Cl)c2)on1	mut p53 react 72 (no result: NFkB SMM, p53 mut binder, STAT3 binder, c-Myc SMM)
O=C(Cn1c(C(F)(F)F)nc2ccccc21)NCCN1CCOCC1	none (no result: NFkB SMM, p53 mut binder, STAT3 binder, c-Myc SMM)

Compound activity (PubChem BioAssay)
